# Bioassay records from PubChem BioAssay.
# CHT allo act: CHT positive allosteric modulators, primary screen, cell-based, membrane potential dye, choline EC20; High affinity choline transporter 1 (Homo sapiens), Q9GZV3; CHT-expressing cells; hits give high values; LV-AA mutant CHT in HEK293 cells; B-score at 10 µM; actives 0.49% (n = 310,000); AID 488977, 2010;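 active means initial fluorescence not abnormally high and integrated response B-score, plate-corrected, over 3 SD above library mean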
# CHT block: inhibitors of human choline transporter CHT. High affinity choline transporter 1 (Homo sapiens), Q9GZV3. CHT-expressing cells, membrane potential dye, choline response; hits give low values. AID 488975, 2010. actives 0.86% (n = 310,000). B-score at 10 µM;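 active means B-score over 3 SD under the library average, and starting fluorescence ratio not unusually high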;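 further: choline stimulus applied at its EC90 after an EC20 pre-addition; B-score computed on integrated fluorescence ratio after choline addition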
# ANO1 block: TMEM16A chloride channel inhibitors, primary screen, cell-based, HTS. HEK293 TMEM16A/YFP iodide influx fluorescence, ionomycin. AID 588511, 2011. actives 1.2% (n = 310,000). Anoctamin-1 (Mus musculus), Q8BHY3. normalized B-score (activity score, 25-100; higher = stronger inhibition) at 10 µM;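 active means ratio plate-corrected score three or more library SD toward inhibition, starting fluorescence score within five deviations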;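 further: score derived from kinetic fluorescence span divided by baseline fluorescence per well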
# Target sequence (Q8BHY3 whole entry, looked up): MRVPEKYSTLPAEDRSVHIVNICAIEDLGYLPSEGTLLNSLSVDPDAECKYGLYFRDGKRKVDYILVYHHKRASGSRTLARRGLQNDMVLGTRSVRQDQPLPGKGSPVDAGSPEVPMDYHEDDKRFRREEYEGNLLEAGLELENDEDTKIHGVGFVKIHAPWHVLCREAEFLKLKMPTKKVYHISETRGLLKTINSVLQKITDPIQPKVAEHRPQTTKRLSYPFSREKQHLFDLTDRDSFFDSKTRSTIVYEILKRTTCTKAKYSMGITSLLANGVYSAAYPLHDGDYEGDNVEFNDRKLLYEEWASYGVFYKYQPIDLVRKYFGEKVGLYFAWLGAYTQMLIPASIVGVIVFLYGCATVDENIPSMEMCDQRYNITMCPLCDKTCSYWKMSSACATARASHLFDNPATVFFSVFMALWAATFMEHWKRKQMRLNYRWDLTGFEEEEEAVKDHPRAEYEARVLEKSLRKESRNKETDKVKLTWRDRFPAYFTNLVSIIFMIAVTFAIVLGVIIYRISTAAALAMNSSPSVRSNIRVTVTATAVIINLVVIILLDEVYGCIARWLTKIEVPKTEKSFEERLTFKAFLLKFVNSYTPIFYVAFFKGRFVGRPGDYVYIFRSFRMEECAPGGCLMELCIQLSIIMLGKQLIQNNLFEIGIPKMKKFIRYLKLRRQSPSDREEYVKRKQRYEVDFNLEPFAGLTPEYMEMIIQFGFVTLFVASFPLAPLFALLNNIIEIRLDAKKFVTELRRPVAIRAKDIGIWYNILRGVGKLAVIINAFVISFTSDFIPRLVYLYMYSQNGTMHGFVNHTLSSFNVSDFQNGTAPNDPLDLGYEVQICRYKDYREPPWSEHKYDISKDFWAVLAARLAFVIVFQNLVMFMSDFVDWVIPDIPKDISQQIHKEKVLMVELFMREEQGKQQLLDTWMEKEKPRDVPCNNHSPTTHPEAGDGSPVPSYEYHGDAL
# ANO1 activ: TMEM16A chloride channel activators or potentiators, primary screen, cell-based, HTS. Anoctamin-1 (Mus musculus), Q8BHY3. HEK293 TMEM16A/YFP-H148Q/I152L, iodide quench fluorescence; hits give low values. B-score at 10 µM. actives 0.3% (n = 340,000). AID 623877, 2012;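 active means fluorescence-ratio B-score plate-corrected deviation score at least 3 library SD below zero, with starting fluorescence score within 5 deviations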;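 further: channel opened by trigger with iodide after compound preincubation; score built on the fluorescence ratio of max minus min over baseline; more negative score means more quench and so TMEM16A activation or potentiation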
# CHT activ conf: CHT activators, confirmation, cell-based, membrane potential dye, duplicate; shares compounds with CHT allo act; CHT-expressing cells, membrane potential dye fluorescence (FDSS); % of choline EC20–EC90 response window; HEK293 expressing CHT LV-AA mutant; choline added at its EC20; activation, % at 10 µM; actives 91% (n = 2,500); AID 504833, 2011;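 active means primary screen active, with duplicate mean activation above negative control mean plus 3 SD, cut at about 11% in these data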
# HEK293 MP dye: membrane potential response in parental HEK293 cells, counter-screen for CHT activator project, cell-based, membrane potential dye; shares compounds with CHT allo act; membrane potential dye fluorescence (FDSS); measured after EC20 choline addition; ratio readout change at 10 µM, hits read low; actives 62% (n = 2,500);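 active means duplicate-averaged ratio beyond 3 SD from buffer wells, up or down, though filed actives are nearly all decreases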
# Starred values were filed as active, the others as inactive; i = inactive; / = not tested or not shown. Rows were chosen to be rich in hits. Some 2.3% of all compounds tested hit in one or more screens of this group.
SMILES,CHT allo act,CHT block,ANO1 block,ANO1 activ,CHT activ conf,HEK293 MP dye
CCC(C)Cn1c(C(C)O)nc2ccccc21 (stereo unspecified),i,i,i,/,/,/
O=C(COC(=O)c1cc[n+]([O-])cc1)Nc1ccc([N+](=O)[O-])cc1Cl,12*,i,i,i,62*,-79*
CN(C)c1ccnc(Nc2ccc(O)cc2)c1C#N,7*,i,i,i,52*,-46*
CC(=O)N1CCN(C(=O)c2cc(S(=O)(=O)NCc3ccccc3)ccc2C)CC1,i,i,i,i,/,/
Fc1ccc(NC(=S)NCCc2ccc(Cl)cc2)cc1,i,i,i,i,/,/
Cn1c2ccc(F)cc2c2ncn(CCCN(CCO)CCO)c(=O)c21,i,i,i,i,50*,-41*
CCc1c(C)c(C#N)c2nc3ccccc3n2c1NCc1ccco1,i,i,i,i,11*,i
Cc1cc(C)n2[nH]c(=O)c(N=Nc3cccc(C(F)(F)F)c3)c2n1,7.2*,i,i,i,37*,-74*
O=C(O)C(Cc1c[nH]c2ccccc12)NS(=O)(=O)c1cccc(Cl)c1Cl (stereo unspecified),i,i,i,i,/,/
CCCN1C(=O)c2ccc(C(=O)Nc3cc(C)on3)cc2C1=O,i,i,i,i,21*,-27*
N#CC1(Cc2ccc([N+](=O)[O-])cc2)c2ccccc2C=CN1C(=O)c1ccccc1 (stereo unspecified),i,i,i,i,27*,i
CCCOc1cccc(NC(=O)c2c(-c3ccccc3)noc2C)c1,i,i,i,i,/,/
COc1ccc(NC(=O)C(=O)NNC(=O)c2cccs2)c(OC)c1,7.2*,i,i,i,69*,-47*
Cn1c(=O)n(C)c2cc([N+](=O)[O-])c(N3CCN(C(=O)c4cccc(F)c4)CC3)cc21,i,i,i,i,26*,-39*
Cc1cc(NCc2ccco2)nc2cc(O)ccc12,8.6*,i,i,i,29*,-42*
COc1ccc(C2NC(=O)c3sc(=S)n(-c4ccccc4)c3N2)cc1 (stereo unspecified),i,i,i,i,/,/
COc1ccc(C(=O)OCC(O)COC(=O)c2ccc(OC)cc2)cc1,i,i,i,i,/,/
Cc1ccc2c(COC(=O)CC3Sc4ccccc4NC3=O)cc(=O)oc2c1C (stereo unspecified),i,i,i,i,/,/
Cc1cccn2c(=O)c3cc(C(=O)NC4CCCC4)c(=N)n(C4CCCC4)c3nc12,i,i,i,i,34*,-39*
Cc1nn2c(NCCCN(C)C)c3c(nc2c1-c1ccccc1)CCC3,8.2*,i,i,i,45*,-57*
CCOC(=O)c1cnc(-n2nc(C)cc2C)nc1NCCO,i,i,i,i,/,/
CCCN(CCC)C(=S)NC(=O)c1ccc(-c2ccccc2)cc1,i,i,i,i,/,/
CCOC(=O)N1CCN(C(=O)c2ccc(N(Cc3ccc(C)cc3)S(C)(=O)=O)cc2)CC1,i,i,i,i,/,/
CC(=O)N=c1c(C#N)cc2c(=O)n3cccc(C)c3nc2n1Cc1ccco1,i,i,i,i,47*,-36*
Cc1c2cccn2cc[n+]1C,6.6*,i,i,i,58*,-53*
SMILES,CHT allo act,CHT block,ANO1 block,ANO1 activ,CHT activ conf,HEK293 MP dye
COc1ccc(OC)c(CNc2nc3ccccc3n2CCN2CCCCC2)c1,i,i,i,i,34*,i
CCC(=O)Nc1nc2ccc([N+](=O)[O-])cc2s1,i,i,i,i,/,/
Cc1ccccc1C(=O)Nc1ccccc1C(=O)NC1CC1,i,i,i,i,/,/
O=[N+]([O-])c1cc(C(F)(F)F)ccc1NCCc1c[nH]c2ccccc12,i,i,i,i,/,/
COc1cc(NS(C)(=O)=O)ccc1Nc1c2ccccc2nc2ccccc12,8.3*,i,i,i,13*,-54*
N=c1c2c(n(Cc3cccc(Cl)c3)c3c1CCC3)CCCC2,8.8*,i,i,i,66*,-41*
CN(C)CC1CCCCC1C1(O)c2ccccc2CSc2sccc21 (stereo unspecified),i,i,i,i,13*,i
O=C(Nc1ccc(S(=O)(=O)N2CCOCC2)cc1)C1CC1,i,i,i,i,/,/
CC(=O)N1CCN(c2ccnc3cc(Cl)ccc23)CC1,8.6*,i,i,i,65*,-67*
COC(=O)/C(=N/Nc1ccc(C)cc1)N1CCCc2ccccc21,8.1*,i,i,i,-1,i
Cc1[nH]n(-c2ccc([N+](=O)[O-])cc2)c(=O)c1C=NCCc1ccc(S(N)(=O)=O)cc1,i,i,i,i,/,/
COc1cccc(Nc2nc(CC(C)=O)ns2)c1,i,i,i,i,/,/
CN1CCN(CCCn2cnc3c(=O)oc4ccccc4c32)CC1,9.4*,i,i,i,66*,-67*
COc1ccc(CNc2ccc3c(c2)nc(C)n3C)cc1OC,6.6*,i,i,i,26*,-48*
CCN(CC)CCNc1nc2c(c(=O)n(C)c(=O)n2C)n1C/C=C(/C)Cl,i,i,i,i,68*,-42*
N#CC1=C(Nc2ccccc2)SC=C(c2ccc(Cl)c(Cl)c2)N=C1N1CCOCC1,i,i,i,i,40*,i
COc1ccc(C(CCNCc2ccc(OC(C)C)cc2)c2ccccc2OC)cc1 (stereo unspecified),6.7*,i,25*,i,14*,i
CC(=O)c1c(C)nc2sc3c(=N)n(N)cnc3c2c1-c1ccc(Cl)cc1,6.7*,i,i,i,50*,-40*
Cc1ccc(S(=O)(=O)/N=C2/NC(=O)/C(=C\c3ccccc3)S2)cc1,/,/,/,i,/,/
Cc1c(NC(=O)COC(=O)C2(c3ccc(F)cc3)CCCC2)c(=O)n(-c2ccccc2)n1C,i,i,i,i,/,/
